# Test results as given in the supplement of paper PMC10077471.
# In all, about 1,900 compounds were measured (“excess over highest single agent (ExcessHSA) synergy score, 6x6 matrix”: median about -83, lowest 2% from about -370 on). The list comes from a sample in which the lowest values are over-represented; it also holds similar structures and randomly drawn compounds.
# Tested on: NCI-H446
# Assay: excess over highest single agent (ExcessHSA) synergy score, 6x6 matrix; higher = less synergy (more negative = stronger synergy)
# Details: 72 h; CellTiter-Glo viability
row,SMILES,excess over highest single agent
1,Oc1ccc2ccccc2c1SSc1c(O)ccc2ccccc12 + Cc1sc2c(c1C)C(c1ccc(Cl)cc1)=N[C@@H](CC(=O)OC(C)(C)C)c1nnc(C)n1-2 [NCGC00250412-19],56.9
2,COc1ccccc1[C@H](c1cccc2ccccc12)[C@@](C)(C#N)C(=O)N1CCC(c2cccc(C(F)(F)F)c2)CC1 + Cc1sc2c(c1C)C(c1ccc(Cl)cc1)=N[C@@H](CC(=O)OC(C)(C)C)c1nnc(C)n1-2 [NCGC00250412-19],-352
3,FC(F)(F)c1ccc(Nc2nc3ccc(Oc4ccnc(-c5ncc(C(F)(F)F)[nH]5)c4)cc3[nH]2)cc1 + Cc1sc2c(c1C)C(c1ccc(Cl)cc1)=N[C@@H](CC(=O)OC(C)(C)C)c1nnc(C)n1-2 [NCGC00250412-19],-7.92
4,CCN1CCN(CC(=O)Nc2ccc(-c3cccc4c(=O)cc(N5CCOCC5)oc34)c3sc4ccccc4c23)CC1 + Cc1sc2c(c1C)C(c1ccc(Cl)cc1)=N[C@@H](CC(=O)OC(C)(C)C)c1nnc(C)n1-2 [NCGC00250412-19],-383
5,Cc1c(NC(=O)c2ccc(C(C)(C)C)cc2)cccc1-c1cn(C)c(=O)c(Nc2ccc(C(=O)N3CCOCC3)cc2)n1 + Cc1sc2c(c1C)C(c1ccc(Cl)cc1)=N[C@@H](CC(=O)OC(C)(C)C)c1nnc(C)n1-2 [NCGC00250412-19],-90.9
6,CC(=O)O/N=C1/C(c2c(O)[nH]c3cc(Br)ccc23)=Nc2ccccc21 + Cc1sc2c(c1C)C(c1ccc(Cl)cc1)=N[C@@H](CC(=O)OC(C)(C)C)c1nnc(C)n1-2 [NCGC00250412-19],54.4
7,COc1ccc(Nc2nccc(NCCO)n2)cc1 + Cc1sc2c(c1C)C(c1ccc(Cl)cc1)=N[C@@H](CC(=O)OC(C)(C)C)c1nnc(C)n1-2 [NCGC00250412-19],81.9
8,NC1(Cc2ccc(Cl)cc2)CCN(c2ncnc3[nH]ccc23)CC1 + Cc1sc2c(c1C)C(c1ccc(Cl)cc1)=N[C@@H](CC(=O)OC(C)(C)C)c1nnc(C)n1-2 [NCGC00250412-19],-66
9,O=c1cc(N2CCOCC2)oc2c(-c3cccc4c3sc3ccccc34)cccc12 + Cc1sc2c(c1C)C(c1ccc(Cl)cc1)=N[C@@H](CC(=O)OC(C)(C)C)c1nnc(C)n1-2 [NCGC00250412-19],-318
10,CCCNC(=O)[C@H]1O[C@@H]1C(=O)N[C@H](C(=O)N1CCC[C@H]1C(=O)OC)[C@@H](C)CC + Cc1sc2c(c1C)C(c1ccc(Cl)cc1)=N[C@@H](CC(=O)OC(C)(C)C)c1nnc(C)n1-2 [NCGC00250412-19],-117
11,CN(C)CC(=O)N1CCC(c2ccc(NC(=O)c3ncc(C#N)[nH]3)c(C3=CCCCC3)c2)CC1 + Cc1sc2c(c1C)C(c1ccc(Cl)cc1)=N[C@@H](CC(=O)OC(C)(C)C)c1nnc(C)n1-2 [NCGC00250412-19],53.2
12,Cc1cn([C@@H]2C[C@@H](O)[C@H](CO)O2)c(=O)[nH]c1=O + Cc1sc2c(c1C)C(c1ccc(Cl)cc1)=N[C@@H](CC(=O)OC(C)(C)C)c1nnc(C)n1-2 [NCGC00250412-19],21.8
13,CC1(C)CC(=O)c2c(C(F)(F)F)nn(-c3ccc(C(N)=O)c(N[C@H]4CC[C@H](OC(=O)CN)CC4)c3)c2C1 + Cc1sc2c(c1C)C(c1ccc(Cl)cc1)=N[C@@H](CC(=O)OC(C)(C)C)c1nnc(C)n1-2 [NCGC00250412-19],-482
14,CC1(C)CC(=O)c2c(C(F)(F)F)nn(-c3ccc(C(N)=O)c(N[C@H]4CC[C@H](O)CC4)c3)c2C1 + Cc1sc2c(c1C)C(c1ccc(Cl)cc1)=N[C@@H](CC(=O)OC(C)(C)C)c1nnc(C)n1-2 [NCGC00250412-19],-379
15,O=c1[nH]c(=O)n([C@H]2C[C@H](O)[C@@H](CO)O2)cc1I + Cc1sc2c(c1C)C(c1ccc(Cl)cc1)=N[C@@H](CC(=O)OC(C)(C)C)c1nnc(C)n1-2 [NCGC00250412-19],-172
16,O=c1cc(N2CCOCC2)oc2c(-c3ccccc3)cccc12 + Cc1sc2c(c1C)C(c1ccc(Cl)cc1)=N[C@@H](CC(=O)OC(C)(C)C)c1nnc(C)n1-2 [NCGC00250412-19],83.7
17,Nc1ccn([C@@H]2O[C@H](CO)[C@@H](O)[C@@H]2O)c(=O)n1 + Cc1sc2c(c1C)C(c1ccc(Cl)cc1)=N[C@@H](CC(=O)OC(C)(C)C)c1nnc(C)n1-2 [NCGC00250412-19],-107
18,CN(C)c1ccc(C2Nc3ccc4ccccc4c3C3=C2C(=O)CC(C)(C)C3)cc1Br (configuration not stated) + Cc1sc2c(c1C)C(c1ccc(Cl)cc1)=N[C@@H](CC(=O)OC(C)(C)C)c1nnc(C)n1-2 [NCGC00250412-19],-30.1
19,CN(C)c1ccc2cc(C(=O)N[C@@H](CCCN=C(N)CCl)C(=O)NCc3ccccc3)ccc2c1 + Cc1sc2c(c1C)C(c1ccc(Cl)cc1)=N[C@@H](CC(=O)OC(C)(C)C)c1nnc(C)n1-2 [NCGC00250412-19],-202

row,SMILES,excess over highest single agent
1,COc1cccc2c1CCCC2CCCN1CCN(C2CCCCC2)CC1 (configuration not stated) + Cc1sc2c(c1C)C(c1ccc(Cl)cc1)=N[C@@H](CC(=O)OC(C)(C)C)c1nnc(C)n1-2 [NCGC00250412-19],-180
2,c1ccc2c(CCNc3ccc(Nc4ccncc4)cc3)c[nH]c2c1 + Cc1sc2c(c1C)C(c1ccc(Cl)cc1)=N[C@@H](CC(=O)OC(C)(C)C)c1nnc(C)n1-2 [NCGC00250412-19],-76.1
3,CC1CCN(c2cc(N3CCN(C)CC3)ccc2NC(=O)c2cc(C#N)c[nH]2)CC1 + Cc1sc2c(c1C)C(c1ccc(Cl)cc1)=N[C@@H](CC(=O)OC(C)(C)C)c1nnc(C)n1-2 [NCGC00250412-19],106
4,CCN(CC)CCn1c(=O)c(Cc2ccc(OC)cc2)nc2ccccc21 + Cc1sc2c(c1C)C(c1ccc(Cl)cc1)=N[C@@H](CC(=O)OC(C)(C)C)c1nnc(C)n1-2 [NCGC00250412-19],-47.3
5,Nc1ccn([C@@H]2O[C@H](CO)[C@@H](O)[C@H]2O)c(=O)n1 + Cc1sc2c(c1C)C(c1ccc(Cl)cc1)=N[C@@H](CC(=O)OC(C)(C)C)c1nnc(C)n1-2 [NCGC00250412-19],-268
6,Cc1cc(OCCCS(C)(=O)=O)cc(C)c1-c1cccc(COc2ccc3c(c2)OC[C@H]3CC(=O)O)c1 + Cc1sc2c(c1C)C(c1ccc(Cl)cc1)=N[C@@H](CC(=O)OC(C)(C)C)c1nnc(C)n1-2 [NCGC00250412-19],-123
7,NS(=O)(=O)OC[C@@H]1C[C@@H](n2ccc3c(N[C@H]4CCc5ccccc54)ncnc32)C[C@@H]1O + Cc1sc2c(c1C)C(c1ccc(Cl)cc1)=N[C@@H](CC(=O)OC(C)(C)C)c1nnc(C)n1-2 [NCGC00250412-19],-544
8,O=C(CC12CC3CC(CC(C3)C1)C2)Nc1cccc2nc(NCCNCCO)ccc12 + Cc1sc2c(c1C)C(c1ccc(Cl)cc1)=N[C@@H](CC(=O)OC(C)(C)C)c1nnc(C)n1-2 [NCGC00250412-19],-112
9,Cc1cc(SCc2sc(-c3ccc(C(F)(F)F)cc3)nc2C)ccc1OCC(=O)O + Cc1sc2c(c1C)C(c1ccc(Cl)cc1)=N[C@@H](CC(=O)OC(C)(C)C)c1nnc(C)n1-2 [NCGC00250412-19],-98.3
10,O=C1NC(=O)C(c2cnc3ccccn23)=C1c1cn2c3c(cccc13)CN(C(=O)N1CCOCC1)CC2 + Cc1sc2c(c1C)C(c1ccc(Cl)cc1)=N[C@@H](CC(=O)OC(C)(C)C)c1nnc(C)n1-2 [NCGC00250412-19],-24.9
11,O=c1c(-c2ccc(O)cc2)coc2cc(O[C@@H]3O[C@H](CO)[C@@H](O)[C@H](O)[C@H]3O)ccc12 + Cc1sc2c(c1C)C(c1ccc(Cl)cc1)=N[C@@H](CC(=O)OC(C)(C)C)c1nnc(C)n1-2 [NCGC00250412-19],-180
12,O=c1[nH]c(=O)n([C@H]2C[C@H](O)[C@@H](CO)O2)cc1F + Cc1sc2c(c1C)C(c1ccc(Cl)cc1)=N[C@@H](CC(=O)OC(C)(C)C)c1nnc(C)n1-2 [NCGC00250412-19],-390
13,NS(=O)(=O)c1ccc(Nc2nc(OCC3CCCCC3)c3[nH]cnc3n2)cc1 + Cc1sc2c(c1C)C(c1ccc(Cl)cc1)=N[C@@H](CC(=O)OC(C)(C)C)c1nnc(C)n1-2 [NCGC00250412-19],-148
14,O=C1NC(=O)/C(=C/c2ccc3nccc(-c4ccncc4)c3c2)S1 + Cc1sc2c(c1C)C(c1ccc(Cl)cc1)=N[C@@H](CC(=O)OC(C)(C)C)c1nnc(C)n1-2 [NCGC00250412-19],-177
15,Cc1nnc(C(C)C)n1[C@H]1C[C@H]2CC[C@@H](C1)N2CC[C@H](NC(=O)C1CCC(F)(F)CC1)c1ccccc1 + Cc1sc2c(c1C)C(c1ccc(Cl)cc1)=N[C@@H](CC(=O)OC(C)(C)C)c1nnc(C)n1-2 [NCGC00250412-19],-88.4
16,CC(=O)N1CCN(c2ccc(OCc3nn(C)c(C)c3-c3cccc4c(CCCOc5cccc6ccccc56)c(C(=O)O)n(Cc5cccnc5)c34)cc2)CC1 + Cc1sc2c(c1C)C(c1ccc(Cl)cc1)=N[C@@H](CC(=O)OC(C)(C)C)c1nnc(C)n1-2 [NCGC00250412-19],97.8
17,Nc1ccn([C@@H]2O[C@H](CO)[C@@H](O)C2(F)F)c(=O)n1 + Cc1sc2c(c1C)C(c1ccc(Cl)cc1)=N[C@@H](CC(=O)OC(C)(C)C)c1nnc(C)n1-2 [NCGC00250412-19],-379
18,COc1cc(CCc2cc(NC(=O)c3ccc(N4CC(C)NC(C)C4)cc3)n[nH]2)cc(OC)c1 (configuration not stated) + Cc1sc2c(c1C)C(c1ccc(Cl)cc1)=N[C@@H](CC(=O)OC(C)(C)C)c1nnc(C)n1-2 [NCGC00250412-19],-88.8
